Laboratory results from the OligoGym collection.

biological target: KCND2; assay: pooled miR-30 sensor sort-seq; sequence = guide strand; conditions: shRNA
Note: reference of the scale not given here.

In order of falling sensor-assay potency score (higher = more potent):
1. TTGTATACTACCTTGATGGCTT  0.674
2. TTGTTCGTCCACAAACTCGTGA  -0.0668
3. TTTGTCTGCTCGTTGATTCTGG  -0.31
4. TAGAACACCAGGGCCATCGTGC  -0.481
5. TTGTGTCGTCGTGAACAGCAGG  -0.722
6. TTGTCTGTCATCACCAGCCCAA  -0.744
7. TTGTACTCCTCATAACAGCAGT  -0.753
8. ATTAACAGTTGCAACTTCCATG  -0.92
9. TTACTGAGTAAACCATTCCGTT  -1.06
10. TCAGCGAACAGATAGAACCAAA  -1.25

biological target: KCNE1; assay: as above; conditions: shRNA

In order of rising sensor-assay potency score (higher = more potent):
1. TTGCCAGGCATCGGACTCGATG  -1.64
2. TTGTTCTATGGCCAGATGGTTT  -1.5
3. TTTTCAACGACATAGCACGACC  -1.08
4. TTGTCCTTCTCTTGCCAGGCAT  -1.07
5. TCCAGCTTGCCGTCACTGCTGC  -1.06
6. TCAACGACATAGCACGACCTGT  -0.979
7. TTCGAGTGCTCCAGCTTCTTGG  -0.829
8. TTCTTGGAGCGGATGTAGCTCA  -0.819
9. TCGATGTAGACGTTGAATGGGT  -0.608
10. TTTAGAGAAACAGTGAAACAGT  -0.257
11. TCGGACTCGATGTAGACGTTGA  -0.164
12. TAGAGAAACAGTGAAACAGTGT  0.334

biological target: KCNH5; assay: as above; conditions: shRNA

In order of falling sensor-assay potency score (higher = more potent):
1. TTGAACAACGTAATATCCTTGA  0.815
2. TTCCACTGTCACAAGAATCTGT  0.6
3. TGAGACACTAAAAATATCCTGA  0.518
4. TTACATATCAAAATCCATGTGT  0.412
5. TTTTCTTGTACAGAAGAACTTC  0.0958
6. TTTCTTCACATCACTGATCTTA  0.0331
7. TAGAGTTTTAGGAAGTCCCGTA  -0.0513
8. TTTGAACAACGTAATATCCTTG  -0.17
9. TTGAACTTCTGGAAGAGCTTTC  -0.184
10. TTCGTGTTTGACTTCCTGCAGT  -0.357
11. TATACAAGCAATATCTATGTTT  -0.652
12. TAAACAAGACAGCAGATCGATC  -1.19

biological target: KCNJ11; assay: as above; conditions: shRNA

In order of falling sensor-assay potency score (higher = more potent):
1. TACAATGGGCACAAAGCGCTGG  0.352
2. TAGCATAGTGACAAGTGCCTTG  0.123
3. TTTGACGGTGTTGCCAAACTTG  -0.73
4. TAGTCCACAGAGTAACGTCCGT  -0.814
5. ATGCTTGCTGAAGATGAGGGTC  -1.14
6. TTGGAGTAGTCCACAGAGTAAC  -1.69
